Measured values taken from PubChem BioAssay (EPA / NIEHS).
Results filed as inconclusive are left out. Calls of active or inactive are those of the source. The calls were made as follows, unless noted: active = hit-call score of the fitted dose curve at least 0.9, where 1 is the maximum; inactive = score below 0.9.

Legend:
[1] = read-out: Monokine induced gamma interferon (MIG), CXCL9 (gene 4283); experiment: BSK_3C_MIG: BioMAP Diversity Plus: 3C Assay for Monokine induced gamma interferon (MIG) Biomarker Activity (AID 2283021); conditions: primary human endothelial cells (HUVEC); actives raise or lower the signal;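 as to AC50: MIG protein level measured by immunoassay in the treated endothelial cultures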
Method in brief: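 Endothelial primary cells (human umbilical vein) are dosed with test chemical in the 3C system. MIG levels are measured by ELISA at 24 h and fitted in both directions relative to DMSO.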

[2] = biological target: human Vitamin D Receptor (VDR), VDR (gene 7421) (UniProt P11473); experiment: ATG_VDR_TRANS: Attagene TRANS-FACTORIAL HepG2 Assay for human Vitamin D Receptor (VDR) (AID 2283022; active = hit-call score of the fitted dose curve at least 0.9, where 1 is the maximum)
Method in brief: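 Fluorescence of labelled reporter cDNA fragments, resolved by capillary electrophoresis, gives mRNA induction after 24 h treatment of HepG2 cells carrying transfected Gal4-fusion reporter units. Activity is fitted in the positive direction with DMSO as baseline.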

[3] = read-out: Matrix Metallopeptidase 1 (MMP1), MMP1 (gene 4312); experiment: BSK_BE3C_MMP1: BioMAP Diversity Plus: BE3C Assay for Matrix Metallopeptidase 1 (MMP1) Biomarker Activity (AID 2283024); conditions: primary human bronchial epithelial cells; actives raise or lower the signal
Method in brief: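 MMP1 signal, measured by ELISA after a 24 h chemical exposure of human primary bronchial epithelial cells, is analysed with bidirectional fitting using DMSO as negative control.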

[4] = read-out: Pselectin, SELP (gene 6403); experiment: BSK_4H_Pselectin: BioMAP Diversity Plus: 4H Assay for Pselectin Biomarker Activity (AID 2283026); conditions: primary human endothelial cells (HUVEC); actives raise or lower the signal
Method in brief: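 Endothelial primary cells (human umbilical vein) are dosed, incubated 24 h, and assayed for surface P-selectin by ELISA; responses in either direction are fitted relative to the DMSO negative control.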

[5] = BSK_4H_SRB: Viability Assessment in the BioMAP Diversity Plus: 4H Assay (AID 2283027); conditions: primary human endothelial cells (HUVEC);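 also: cells exposed to compound for 24 h before staining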;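 as to AC50: curves fitted both ways versus DMSO so AC50 may be loss or gain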
Method in brief: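 HUVEC, 24 h post-dose; 10% TCA fix, 0.1% SRB stain, A560 nm. Total protein = overt cytotoxicity, parallel to biomarker read. Bidirectional fit vs DMSO baseline.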

[6] = BSK_BE3C_SRB: Viability Assessment in the BioMAP Diversity Plus: BE3C Assay (AID 2283028); conditions: primary human bronchial epithelial cells;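 as to AC50: fitted both ways so AC50 may mark signal gain or loss versus DMSO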
Method in brief: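 Overt cytotoxicity was assessed as total protein in confluent human primary bronchial epithelial cultures 24 h after chemical addition, using 0.1% sulforhodamine B staining read at 560 nm.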

[7] = read-out: Thrombomodulin, THBD (gene 7056); experiment: BSK_3C_Thrombomodulin: BioMAP Diversity Plus: 3C Assay for Thrombomodulin Biomarker Activity (AID 2283029); conditions: primary human endothelial cells (HUVEC); actives raise or lower the signal
Method in brief: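 Endothelial cells from umbilical vein are dosed with test chemical and incubated 24 h. Thrombomodulin is then quantified by ELISA, with DMSO serving as negative control and activity baseline.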

[8] = read-out: Urokinase-type plasminogen activator receptor (uPAR), PLAUR (gene 5329); experiment: BSK_4H_uPAR: BioMAP Diversity Plus: 4H Assay for Urokinase-type plasminogen activator receptor (uPAR) Biomarker Activity (AID 2283030); conditions: primary human endothelial cells (HUVEC); actives raise or lower the signal
Method in brief: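 Chemicals are dosed onto human vascular endothelial primary cells (umbilical vein). After 24 h, uPAR is read by ELISA. Gain or loss of signal is fitted relative to DMSO.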

[9] = read-out: Vascular endothelial growth factor receptor 2 (Homo sapiens) (UniProt P35968); experiment: BSK_4H_VEGFRII: BioMAP Diversity Plus: 4H Assay for Vascular endothelial growth factor receptor 2 (VEGFR2) Biomarker Activity (AID 2283031); conditions: primary human endothelial cells (HUVEC); actives raise or lower the signal
Method in brief: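 VEGFRII levels on human vascular endothelial primary cells were determined by ELISA at 24 hours post-dosing, with gain- or loss-of-signal fitted against DMSO controls.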

[10] = read-out: Human Leukocyte Antigen - DR isotype (HLADR), HLA-DRA (gene 3122); experiment: BSK_BE3C_HLADR: BioMAP Diversity Plus: BE3C Assay for Human Leukocyte Antigen - DR isotype (HLADR) Biomarker Activity (AID 2283032); conditions: primary human bronchial epithelial cells; actives raise or lower the signal
Method in brief: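 Chemicals are dosed onto BE3C bronchial epithelial cultures of human origin and left 24 h. HLA-DR is then measured by ELISA, and the endpoint is fitted in both directions using DMSO as the activity baseline.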

[11] = read-out: Vascular cell adhesion molecule 1 (VCAM1), VCAM1 (gene 7412); experiment: BSK_4H_VCAM1: BioMAP Diversity Plus: 4H Assay for Vascular cell adhesion molecule 1 (VCAM1) Biomarker Activity (AID 2283033); conditions: primary human endothelial cells (HUVEC); actives raise or lower the signal
Method in brief: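 Chemicals are added to primary human umbilical vein endothelial cells. After 24 h, VCAM-1 levels are measured by ELISA. Values come from bidirectional fitting referenced to DMSO.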

[12] = read-out: Monokine induced gamma interferon (MIG), CXCL9 (gene 4283); experiment: BSK_BE3C_MIG: BioMAP Diversity Plus: BE3C Assay for Monokine induced gamma interferon (MIG) Biomarker Activity (AID 2283035); conditions: primary human bronchial epithelial cells; actives raise or lower the signal
Method in brief: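 Dose cells (human primary bronchial epithelial), incubate 24 h, quantify MIG by ELISA, then fit concentration–response in both directions relative to DMSO control.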

[13] = read-out: Transforming growth factor beta 1 (TGFb1), TGFB1 (gene 7040); experiment: BSK_BE3C_TGFb1: BioMAP Diversity Plus: BE3C Assay for Transforming growth factor beta 1 (TGFb1) Biomarker Activity (AID 2283036); conditions: primary human bronchial epithelial cells; actives raise or lower the signal
Method in brief: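 Bronchial epithelial primary cells are treated with test chemical, then TGF-b1 is quantified by ELISA after 24 hours. Values derive from bidirectional fitting against DMSO, with cytotoxicity checked by SRB staining in parallel cultures.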

[14] = read-out: Plasminogen activator inhibitor-1 (PAI1), SERPINE1 (gene 5054); experiment: BSK_BE3C_PAI1: BioMAP Diversity Plus: BE3C Assay for Plasminogen activator inhibitor-1 (PAI1) Biomarker Activity (AID 2283037); conditions: primary human bronchial epithelial cells; actives raise or lower the signal
Method in brief: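 Values derive from bidirectional fitting against DMSO baseline of PAI-1 levels, measured by ELISA in human bronchial epithelial cells 24 h after compound addition.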

[15] = read-out: urokinase plasminogen activator (uPA), PLAU (gene 5328); experiment: BSK_BE3C_uPA: BioMAP Diversity Plus: BE3C Assay for urokinase plasminogen activator (uPA) Biomarker Activity (AID 2283038); conditions: primary human bronchial epithelial cells; actives raise or lower the signal
Method in brief: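 Measured by ELISA: uPA from human primary bronchial epithelial cells 24 h after chemical treatment. Values derive from bidirectional curve fitting with DMSO serving as negative control. Total protein by SRB staining in parallel wells flagged overt cytotoxicity.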

[16] = read-out: Urokinase-type plasminogen activator receptor (uPAR), PLAUR (gene 5329); experiment: BSK_BE3C_uPAR: BioMAP Diversity Plus: BE3C Assay for Urokinase-type plasminogen activator receptor (uPAR) Biomarker Activity (AID 2283039); conditions: primary human bronchial epithelial cells; actives raise or lower the signal
Method in brief: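 Steps: dose human primary bronchial epithelial cells, incubate 24 h, measure uPAR by ELISA, then fit gain- or loss-of-signal response bidirectionally relative to DMSO.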

[17] = read-out: Interleukin-6 (IL6), IL6 (gene 3569); experiment: BSK_CASM3C_IL6: BioMAP Diversity Plus: CASM3C Assay for Interleukin-6 (IL6) Biomarker Activity for (AID 2283040); conditions: primary human coronary artery smooth muscle cells; actives raise or lower the signal
[18] = read-out: Interleukin-8 (IL8), CXCL8 (gene 3576); experiment: BSK_3C_IL8: BioMAP Diversity Plus: 3C Assay for Interleukin-8 (IL8) Biomarker Activity (AID 2283020); conditions: primary human endothelial cells (HUVEC); actives raise or lower the signal
Method in brief: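 Endothelial primary cells of human umbilical vein origin are dosed with chemical; after 24 h the IL-8 biomarker is measured by ELISA, and concentration–response is fitted in both directions versus DMSO.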

[19] = read-out: Interferon-gamma inducible Protein 10 (IP10), CXCL10 (gene 3627); experiment: BSK_BE3C_IP10: BioMAP Diversity Plus: BE3C Assay for Interferon-gamma inducible Protein 10 (IP10) Biomarker Activity (AID 2283034); conditions: primary human bronchial epithelial cells; actives raise or lower the signal
Method in brief: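 IP-10 quantified by ELISA serves as the endpoint. Cells: primary human bronchial epithelium, read 24 h after compound addition. Activity is derived by bidirectional fitting with DMSO as negative control.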

Measured: AC50

human Vitamin D Receptor (VDR), VDR (gene 7421), sequence (P11473 whole entry, looked up, the tested form may be a part): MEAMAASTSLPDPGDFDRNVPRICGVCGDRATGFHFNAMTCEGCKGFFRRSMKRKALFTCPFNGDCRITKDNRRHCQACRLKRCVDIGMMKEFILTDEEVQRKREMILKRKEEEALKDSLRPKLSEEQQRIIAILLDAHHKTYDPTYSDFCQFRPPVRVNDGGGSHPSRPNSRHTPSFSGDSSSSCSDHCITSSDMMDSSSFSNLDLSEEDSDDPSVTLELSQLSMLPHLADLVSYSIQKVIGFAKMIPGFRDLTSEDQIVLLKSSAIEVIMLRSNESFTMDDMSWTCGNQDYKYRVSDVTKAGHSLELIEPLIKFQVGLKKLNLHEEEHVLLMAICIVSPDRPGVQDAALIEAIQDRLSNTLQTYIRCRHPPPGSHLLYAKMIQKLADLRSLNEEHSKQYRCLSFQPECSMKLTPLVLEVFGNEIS

CCCCCCCCCC(=O)OCC
active: [4] 30.9 µM | [5] 31.5 µM | [7] 29.7 µM | [8] 20 µM | [11] 31.7 µM | [13] 20 µM | [17] 31.8 µM
not listed: [18] | [19]
inactive: all other assays above

O=C(c1ccc(OCCN2CCCCC2)cc1)c1c(-c2ccc(O)cc2)sc2cc(O)ccc12
active: [18] 20 µM | [1] 36.1 µM | [3] 32.2 µM | [4] 25.2 µM | [5] 33.2 µM | [6] 38.1 µM | [8] 25.3 µM | [10] 20.3 µM | [11] 34.5 µM | [12] 37.2 µM | [13] 31.9 µM | [14] 22.4 µM | [15] 34 µM | [16] 31.8 µM | [17] 20.1 µM
inactive: [2] | [7] | [9]

NC(=O)c1c(Cl)cccc1Cl
not listed: [2] | [18]
inactive: all other assays above

CCC(=O)OCC=Cc1ccccc1
not listed: [18] | [19]
inactive: all other assays above

CCCCCCCC1CCCC1=O (configuration not stated)
active: [3] 32.8 µM | [4] 32.8 µM | [8] 30.7 µM | [10] 30.7 µM | [11] 31.5 µM | [13] 36.6 µM | [14] 36.6 µM | [15] 32.4 µM | [17] 31 µM
inactive: [1] | [5] | [6] | [7] | [9] | [12] | [16]

CCOC(=O)CCCCCCCCC(=O)OCC
not listed: [2] | [18]
inactive: all other assays above
